The results in this text go back to PubChem BioAssay (NCI).

Assay [1] in a line: NCI Yeast Anticancer Drug Screen. Data for the rad50 strain (AID 155).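 Note: 0% = growth of vehicle-only cultures of the same strain.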 To be noted: S. cerevisiae rad50 strain growth inhibition, stronger effect = higher value. The method, boiled down:
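Readout: growth inhibition relative to vehicle-treated cultures. Compound exposure was carried out in a genetically defined yeast strain deficient in DNA damage repair.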

Assay [2] in a line: NCI Yeast Anticancer Drug Screen. Data for the mec2-1 strain (AID 157). The settings on record: S. cerevisiae mec2-1 strain, stronger effect = higher value. The method, boiled down: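 Test agents were screened against the mec2-1 yeast strain, with defined DNA repair or cell cycle alteration. Growth was scored as inhibition against vehicle-only controls.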
Assay [3] can be described thus: NCI Yeast Anticancer Drug Screen. Data for the sgs1 mgt1 strain (AID 161).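 Note: 0% = growth of cultures given vehicle only.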 The settings on record: S. cerevisiae sgs1 mgt1 strain, stronger effect = higher value. The method, boiled down: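 Mutant yeast exposed to compound; growth scored against vehicle-only wells.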
The nature of assay [4]: NCI Yeast Anticancer Drug Screen. Data for the cln2 rad14 strain (AID 165).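 Note: 0% = growth equal to vehicle treated cultures.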 The settings on record: S. cerevisiae cln2 rad14 strain, stronger effect = higher value. The method, boiled down: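 Growth of compound-exposed yeast (cln2 rad14 genotype) measured and expressed as inhibition relative to vehicle.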
Assay [5] in a line: NCI Yeast Anticancer Drug Screen. Data for the bub3 strain (AID 167). To be noted: S. cerevisiae bub3 mutant strain, stronger effect = higher value. The method, boiled down: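 Readout: yeast growth inhibition, expressed relative to vehicle-only wells. The test organism is a mutant strain from a panel with lesions in DNA repair or checkpoint genes.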
Assay [6] is described as follows: NCI Yeast Anticancer Drug Screen. Data for the mlh1 rad18 strain (AID 175). To be noted: S. cerevisiae mlh1 rad18 strain growth inhibition, stronger effect = higher value. In short, it runs like this: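 In this whole-cell yeast screen, a strain with altered DNA damage repair is challenged with compound, and its growth is measured against matched vehicle-treated controls.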

[7] abbreviates: at 5.0 µM (retest, dose inferred, filed as 0.5).
Where [8] appears, read: at 50.0 µM (retest, dose inferred, filed as 5.0).

About 79,000 compounds went through this panel and 15% of them were active in at least one assay; those are over-represented in the sample as a whole. Unmarked numbers belong to inactive results. Active and inactive are the calls of the source. Cut-off read from the data, not from the text of the source: active = growth inhibition above about 70%; inactive = the rest.

`C/C(=C\c1ccccc1Cl)c1ccccn1`: the growth inhibition in assay [1] (setting [7]) was 2%; in assay [1] (setting [8]) it was 67%; in assay [1] (at 50.0 µM) it was 86.2% (active); in assay [2] (setting [7]) it was 2%; in assay [2] (setting [8]) it was 49%; in assay [2] (at 50.0 µM), 89.6% (active). Further, the growth inhibition is 6% in assay [3] (setting [7]); 71% (active) in assay [3] (setting [8]); 80.7% (active) in assay [3] (at 50.0 µM); -7% in assay [4] (setting [7]); 7% in assay [4] (setting [8]); -44.5% in assay [4] (at 50.0 µM). Also, the growth inhibition in assay [5] (setting [7]) is 33%; in assay [5] (setting [8]), 98% (active); in assay [5] (at 50.0 µM), 96.8% (active); in assay [6] (setting [7]), 10%; in assay [6] (setting [8]), 27%; in assay [6] (at 50.0 µM), 83% (active).

As to `Cc1cc([N+](=O)[O-])cc(C)[n+]1[O-]`, the growth inhibition in assay [1] (setting [7]) is 13%; in assay [1] (setting [8]) it was 67%; in assay [1] (at 50.0 µM) it was 82.5% (active); in assay [2] (setting [7]), 0%; in assay [2] (setting [8]), 12%; in assay [2] (at 50.0 µM) it was 50.1%. The growth inhibition was 17% in assay [3] (setting [7]); 80% (active) in assay [3] (setting [8]); 91.2% (active) in assay [3] (at 50.0 µM); 3% in assay [4] (setting [7]); 53% in assay [4] (setting [8]); 44.8% in assay [4] (at 50.0 µM). Further, the growth inhibition in assay [5] (setting [7]) is 0%; in assay [5] (setting [8]), -14%; in assay [5] (at 50.0 µM) it was 6.55%; in assay [6] (setting [7]), 20%; in assay [6] (setting [8]), 60%; in assay [6] (at 50.0 µM) it was 84.2% (active).

For `CCCCCCCCCCCCCCCCCC(=O)Nc1ccn(C2OC(CO)C(O)C2O)c(=O)n1` (configuration not stated), the growth inhibition is 19% in assay [1] (setting [7]); 4% in assay [1] (setting [8]); 75.2% (active) in assay [1] (at 50.0 µM); 9% in assay [2] (setting [7]); 15% in assay [2] (setting [8]); 83.6% (active) in assay [2] (at 50.0 µM). Further, the growth inhibition in assay [3] (setting [7]) was 43%; in assay [3] (setting [8]), 41%; in assay [3] (at 50.0 µM), 67.8%; in assay [4] (setting [7]) it was 40%; in assay [4] (setting [8]) it was 45%; in assay [4] (at 50.0 µM), 80.2% (active). The growth inhibition in assay [5] (setting [7]) is 48%; in assay [5] (setting [8]), 43%; in assay [5] (at 50.0 µM), 82.3% (active); in assay [6] (setting [7]), 15%; in assay [6] (setting [8]), 4%; in assay [6] (at 50.0 µM), 82.8% (active).

For `Cc1cc(CN(Cc2ccccc2)Cc2nc3ccccc3[nH]2)c(O)c(CN(Cc2nc3ccccc3[nH]2)Cc2nc3ccccc3[nH]2)c1`, the growth inhibition in assay [1] (setting [7]) was 7%; in assay [1] (setting [8]) it was 44%; in assay [1] (at 50.0 µM) it was 73% (active); in assay [2] (setting [7]), -3%; in assay [2] (setting [8]) it was 24%; in assay [2] (at 50.0 µM), 72.5% (active). For the same compound, the growth inhibition in assay [3] (setting [7]) was 1%; in assay [3] (setting [8]), 70% (active); in assay [3] (at 50.0 µM), 94.3% (active); in assay [4] (setting [7]), -5%; in assay [4] (setting [8]), 59%; in assay [4] (at 50.0 µM) it was 67.3%. For the same compound, the growth inhibition in assay [5] (setting [7]) is 3%; in assay [5] (setting [8]), 66%; in assay [5] (at 50.0 µM), 27.9%; in assay [6] (setting [7]) it was 2%; in assay [6] (setting [8]), 79% (active); in assay [6] (at 50.0 µM), 93.3% (active).

Take `O=C(Oc1ccc(Cl)cc1)Oc1ccc(Cl)cc1`: the growth inhibition is -13% in assay [1] (setting [7]); 16% in assay [1] (setting [8]); 3.55% in assay [1] (at 50.0 µM); -10% in assay [2] (setting [7]); 4% in assay [2] (setting [8]); 16.7% in assay [2] (at 50.0 µM). In addition, the growth inhibition in assay [3] (setting [7]) was 0%; in assay [3] (setting [8]), 25%; in assay [3] (at 50.0 µM), 14.3%; in assay [4] (setting [7]) it was -2%; in assay [4] (setting [8]) it was 36%; in assay [4] (at 50.0 µM), 16.9%. The growth inhibition in assay [5] (setting [7]) is -1%; in assay [5] (setting [8]), -23%; in assay [5] (at 50.0 µM), 18.3%; in assay [6] (setting [7]) it was 6%; in assay [6] (setting [8]), 12%; in assay [6] (at 50.0 µM), 17.1%.

Take `S=C=NCCCCCCN=C=S`: the growth inhibition in assay [1] (setting [7]) is 36%; in assay [1] (setting [8]), 99% (active); in assay [1] (at 50.0 µM), 99.6% (active); in assay [2] (setting [7]), 41%; in assay [2] (setting [8]), 99% (active); in assay [2] (at 50.0 µM), 99.5% (active). Further, the growth inhibition in assay [3] (setting [7]) was 59%; in assay [3] (setting [8]), 99% (active); in assay [3] (at 50.0 µM) it was 99.3% (active); in assay [4] (setting [7]), 21%; in assay [4] (setting [8]), 99% (active); in assay [4] (at 50.0 µM) it was 99.3% (active). For the same compound, the growth inhibition in assay [5] (setting [7]) was 58%; in assay [5] (setting [8]), 99% (active); in assay [5] (at 50.0 µM) it was 99.3% (active); in assay [6] (setting [7]) it was 79% (active); in assay [6] (setting [8]) it was 99% (active); in assay [6] (at 50.0 µM) it was 99.2% (active).

On to `NC(c1ccccc1)P(=O)(OCc1ccc([N+](=O)[O-])cc1)OCc1ccc([N+](=O)[O-])cc1` (configuration not stated), for which the growth inhibition in assay [1] (setting [7]) was 15%; in assay [1] (setting [8]), 15%; in assay [1] (at 50.0 µM) it was 57.2%; in assay [2] (setting [7]), -4%; in assay [2] (setting [8]) it was -4%; in assay [2] (at 50.0 µM) it was 33.6%. For the same compound, the growth inhibition is -3% in assay [3] (setting [7]); -3% in assay [3] (setting [8]); 72.3% (active) in assay [3] (at 50.0 µM); 11% in assay [4] (setting [7]); 11% in assay [4] (setting [8]); 35.6% in assay [4] (at 50.0 µM). Further, the growth inhibition in assay [5] (setting [7]) was 6%; in assay [5] (setting [8]) it was 6%; in assay [5] (at 50.0 µM), 36.9%; in assay [6] (setting [7]), 14%; in assay [6] (setting [8]), 14%; in assay [6] (at 50.0 µM), 33.4%.

Take `CC1(C)C(=O)C(C(Cl)(Cl)Cl)=C(Cl)C(=O)C1(Cl)Cl`: the growth inhibition in assay [1] (setting [7]) is 64%; in assay [1] (setting [8]), 97% (active); in assay [1] (at 50.0 µM), 52.5%; in assay [2] (setting [7]), 27%; in assay [2] (setting [8]) it was 96% (active); in assay [2] (at 50.0 µM) it was 42.1%. Besides, the growth inhibition in assay [3] (setting [7]) is 38%; in assay [3] (setting [8]), 93% (active); in assay [3] (at 50.0 µM), 64.9%; in assay [4] (setting [7]) it was 49%; in assay [4] (setting [8]), 89% (active); in assay [4] (at 50.0 µM), 48.8%. Moreover, the growth inhibition in assay [5] (setting [7]) is 56%; in assay [5] (setting [8]), 96% (active); in assay [5] (at 50.0 µM), 51.1%; in assay [6] (setting [7]) it was 42%; in assay [6] (setting [8]) it was 97% (active); in assay [6] (at 50.0 µM), 67.5%.

Take `COc1cccc2c1C(=O)c1c(O)c3c(c(O)c1C2=O)C[C@@](O)(/C(C)=N/NC(N)=S)C[C@@H]3OC1CC(N)C(O)C(C)O1` (some centres not stated): the growth inhibition in assay [1] (setting [7]) is 27%; in assay [1] (setting [8]), 91% (active); in assay [1] (at 50.0 µM) it was 95.5% (active); in assay [2] (setting [7]) it was 8%; in assay [2] (setting [8]), 58%; in assay [2] (at 50.0 µM), 94.7% (active). For the same compound, the growth inhibition in assay [3] (setting [7]) was 3%; in assay [3] (setting [8]) it was 56%; in assay [3] (at 50.0 µM), 96.3% (active); in assay [4] (setting [7]), 4%; in assay [4] (setting [8]) it was 38%; in assay [4] (at 50.0 µM) it was 82.8% (active). Also, the growth inhibition was 4% in assay [5] (setting [7]); 60% in assay [5] (setting [8]); 95.3% (active) in assay [5] (at 50.0 µM); 8% in assay [6] (setting [7]); 75% (active) in assay [6] (setting [8]); 95.7% (active) in assay [6] (at 50.0 µM).
